Source: PubChem BioAssay (The Scripps Research Institute Molecular Screening Center)
CHRM1 PAM: human M1 muscarinic receptor positive allosteric modulators, primary screen, CHO-K1 cells, Fluo-8 calcium fluorescence, 1536-well; CHO-K1 hM1, ACh EC20; 0% = ACh EC20, 100% = maximal ACh; AID 588819, 2011; Muscarinic acetylcholine receptor M1 (Homo sapiens), P11229; activation, % at 3 µM; 0.088% of 360,000 active; in the data active means activation above about 19%, passing the limit was not always enough
Target sequence (P11229 whole entry, looked up): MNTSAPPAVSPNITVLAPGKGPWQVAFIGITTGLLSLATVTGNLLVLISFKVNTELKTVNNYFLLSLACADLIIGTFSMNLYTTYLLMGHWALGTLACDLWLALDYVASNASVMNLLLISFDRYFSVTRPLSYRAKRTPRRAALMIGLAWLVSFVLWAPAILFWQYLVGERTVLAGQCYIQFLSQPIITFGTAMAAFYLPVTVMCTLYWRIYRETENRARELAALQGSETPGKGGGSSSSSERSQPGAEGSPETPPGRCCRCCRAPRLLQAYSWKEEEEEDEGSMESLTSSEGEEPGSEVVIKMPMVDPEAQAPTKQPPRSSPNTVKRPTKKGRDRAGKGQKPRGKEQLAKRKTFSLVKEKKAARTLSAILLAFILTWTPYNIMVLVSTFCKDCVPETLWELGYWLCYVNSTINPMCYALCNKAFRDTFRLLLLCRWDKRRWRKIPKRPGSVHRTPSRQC
M1 ag parental: counter-screen for M1 agonists: effect in parental CHO-K1 cells; Fluo-8 calcium fluorescence; scaled to maximal ATP response, vehicle zero; activation, % at 3 µM; 0.48% of 360,000 active; in the data active means activation above about 15%;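 further: untransfected CHO-K1 host cells lacking M1 receptor as counterscreen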
CHRM1 antagonist: human M1 muscarinic receptor antagonists, primary screen, CHO-K1 cells, Fluo-8 calcium fluorescence, 1536-well; CHO-K1 hM1, ACh EC80 antagonist; inhibition, % at 3 µM; 1.3% of 360,000 active;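 active means percent inhibition above its own plate's cutoff, namely the mean of that plate's compound wells plus 3 SD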;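 further: peak over basal fluorescence ratio during 140 s after agonist addition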
CHO-K1 Ca antag: M1 antagonist counterscreen hit in parental CHO-K1 cells | AID 602250 | ATP-induced calcium, Fluo-8 fluorescence | inhibition, % at 3 µM | 0.6% of 360,000 active;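 active means inhibition above a per-plate cutoff, the plate's mean sample inhibition plus 3 SD, cut at about 24% in these data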
M1 ag: human M1 muscarinic receptor agonists, primary screen, Fluo-8 calcium fluorescence, CHO-K1 cells, HTS. Muscarinic acetylcholine receptor M1 (Homo sapiens), P11229. CHO-K1 hM1, agonist mode; 0% DMSO, 100% acetylcholine EC100. activation, % at 3 µM. 0.33% of 360,000 active. AID 588814, 2011;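 active means activation above the run's mean compound activation plus 3 SD, cut at about 16% in these data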;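 further: peak over basal fluorescence ratio within a 140 s kinetic read after compound addition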
CHO-K1 Ca PAM: nonselective calcium activators in parental CHO-K1 cells, primary screen, counter-screen for M1 PAM project, cell-based, Fluo-8 calcium fluorescence, full deck, 1536-well; ATP EC20; 0% at ATP EC20, 100% at ATP max; 0.02% of 360,000 active; AID 602247, 2012; activation, % at 3 µM;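 active means activation above the run cutoff, the mean activation of all test compounds plus 3 SD, cut at about 40% in these data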;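 further: peak over basal fluorescence ratio in a 140 s read after ATP addition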
Numbers stand for hits; . = inactive; / = no result shown. A selection: hits, their analogues and other compounds. The true share with any hit is near 2.3%.

SMILES	CHRM1 PAM	M1 ag parental	CHRM1 antagonist	CHO-K1 Ca antag	M1 ag	CHO-K1 Ca PAM
COCc1cc([C@@H]2C[C@H]3CN(c4ccccc4)C(=O)[C@]34CCCN24)ccc1OC	.	.	57.4	.	.	.
CCN(CC1CCCN(CCc2cccc(F)c2)C1)C(=O)c1cc(C)oc1C (stereo not drawn)	.	.	43	.	.	.
Cc1cccc(CSCc2ccc(C(=O)NCC3CCCO3)o2)c1 (stereo not drawn)	.	.	.	.	.	.
CCN(CC)CCNC(=O)C12CC3CC(C)(CC(C)(C3)C1)C2	.	.	40	.	.	.
CC(C)(C)OC(=O)NCCCCCc1cn([C@@H](CO)C(=O)NCCCCCCCCCCC(=O)N2CCN(C(=O)OC(C)(C)C)CC2)nn1	.	18	74	.	.	.
Cc1ccc(C(CNS(=O)(=O)c2ccc(Br)cc2)N2CCN(C)CC2)cc1 (stereo not drawn)	.	.	.	.	.	.
Cc1[nH][nH]c(=O)c1/C=N/N1CCOCC1	.	.	.	.	.	.
CC1=NN(c2ccccc2)C(c2ccco2)C1 (stereo not drawn)	.	.	.	.	.	.
Cc1c(NC(=O)Nc2cccc(C(F)(F)F)c2)c(=O)n(-c2ccccc2)n1C	.	.	.	.	.	.
CCCN1CCC(C(=O)NC(c2ccc(Cl)cc2)c2ccsc2)CC1 (stereo not drawn)	.	.	.	.	.	.
CCCC(=O)Nc1cc(OC)c(C(=O)OC)cc1Cl	.	.	.	.	.	.
CCC1(c2ccc(F)cc2)NC(=O)N(CC(=O)Nc2cc(C)on2)C1=O (stereo not drawn)	.	.	.	.	.	.
Cc1cc(C(=O)Nc2ccc(Nc3ccccc3)cc2)ccc1[N+](=O)[O-]	.	.	.	.	.	.
CS(=O)(=O)N1CCC(C(=O)N2CCN(c3ccccc3F)CC2)CC1	.	17	.	.	.	.
Cc1ccc2c(c1)C(=O)N1[C@H]3c4ccccc4OC[C@@H]3[C@H](c3ccccc3)[C@]1(C)C(=O)N2	.	.	64.8	.	.	.
COc1cccc(-c2nc(CS(=O)(=O)CC(=O)Nc3cc(OC)ccc3OC)c(C)o2)c1	.	.	.	.	.	.
CN(C)/C=N/NC(=O)C1Cc2c(ccc3ccccc23)O1 (stereo not drawn)	.	16	.	.	.	.
O=C(NCC(c1ccco1)N1CCCC1)c1cccc(NS(=O)(=O)c2ccc(Br)cc2)c1 (stereo not drawn)	.	.	50	.	.	.
Cc1ccc(-n2c(-c3ccccc3)c[n+]3c2CCc2ccccc2-3)c(C)c1	.	.	54.6	.	.	.
Cc1cccc(C)c1NC(=O)COC(=O)c1cccc2c1C(=O)c1ccccc1C2=O	.	.	.	.	.	.
Cc1cc2ccccc2n1CCNC(=O)C(C)(C)C	.	.	33	.	.	.
Cc1nn(C(C)C)c(C)c1CN1CCN(Cc2ccsc2)C(CCO)C1 (stereo not drawn)	.	.	.	.	.	.
CC(Sc1nnc(-c2cccs2)n1-c1ccccc1)C(=O)NCc1ccc2c(c1)OCO2 (stereo not drawn)	.	.	.	24	.	.
COc1ccc(CC(=O)N2CCC(CCC(=O)Nc3ccccc3)CC2)cc1	.	.	.	23.9	.	.
CCCn1nnc(NC(=O)/C=C/c2ccc(C(C)C)cc2)n1	.	.	.	60	.	.
SMILES	CHRM1 PAM	M1 ag parental	CHRM1 antagonist	CHO-K1 Ca antag	M1 ag	CHO-K1 Ca PAM
Cc1ccccc1CN1CCN(CC2CC3C=CC2C3)CC1 (stereo not drawn)	.	.	54	.	.	.
COc1ccc(NC(=O)CN2CCN(C3c4ccccc4-c4ccccc43)CC2)cc1	.	.	.	.	.	52.8
CSCC[C@H](NC(=O)c1ccco1)c1nnc2ccccn12	.	.	.	.	.	.
CC(=O)Nc1ccc(S(=O)(=O)N2CCc3cc4c(cc3C2C)OCCCO4)cc1 (stereo not drawn)	.	.	.	.	.	.
CCOC(=O)N1CCN(CCC(=O)Nc2cccc(Cl)c2C)CC1	.	.	39	.	52	.
COc1ccc(-c2sc(Nc3ccccc3)n[n+]2-c2ccc(F)cc2)cc1Br	.	.	.	.	.	.
CC1/C(=N/O)CC(c2ccccc2)NC1c1ccccc1 (stereo not drawn)	.	.	.	.	.	.
Cn1nccc1C(=O)Nc1cccc(S(=O)(=O)N2CCOCC2)c1	.	.	.	.	.	.
CCOC(=O)C1=C(C)NC(C)=C(C(=O)OCC)C1C(=O)OCC(=O)NCc1ccc(F)cc1	.	.	.	.	.	.
CC(C)Cc1ccc(C(C)NC(=O)c2ccc(=O)[nH]c2)cc1 (stereo not drawn)	.	15.4	.	.	.	.
OC(COc1ccc(CNCCc2ccccc2F)cc1)CN1CCCCC1 (stereo not drawn)	.	.	38.1	.	.	.
CC(C)(C)NC(=O)C1c2ccccc2OCC(=O)N1Cc1ccccn1 (stereo not drawn)	/	.	/	.	/	.
COc1ccc(N2CC(O)(c3ccc(F)cc3)[N+]3=C2CCCC3)cc1 (stereo not drawn)	.	.	47	.	.	.
O=C(O)c1cccc(S(=O)(=O)Nc2ccccc2N2CCOCC2)c1	.	.	54	.	.	.
CC(=O)NC(C)(c1ccccc1)c1nc(/C=C/c2ccccc2)cs1 (stereo not drawn)	.	.	.	.	.	.
O=C(Nc1ccccc1Cl)c1cc(C2CCCN(C(=O)c3ccccc3)C2)on1 (stereo not drawn)	.	.	.	.	.	.
NC(=O)c1ccsc1NC(=O)COC(=O)Cc1c[nH]c2ccccc12	.	.	.	.	.	.
N#CC(c1cccc(Cl)c1)c1ccc2c(C(F)(F)F)cc(C(F)(F)F)nc2n1 (stereo not drawn)	.	.	.	31	.	.
Cc1cccc(NC(=O)CNC(=O)COc2cccnc2[N+](=O)[O-])c1C	.	.	.	.	.	.
O=[N+]([O-])C(/C=C(\Cl)[N+](=O)[O-])=C1N(Cc2ccc(Cl)nc2)CCN1Cc1ccc(Cl)nc1	.	.	.	.	.	.
CCCCN(C(=O)Cc1ccc(S(=O)(=O)N2CCOCC2)s1)c1c(N)n(CC(C)C)c(=O)[nH]c1=O	.	.	.	.	.	.
